Source: PubChem BioAssay
HP1b binding inh: blocks HP1-beta chromodomain binding to methylated histone tails; AlphaScreen HP1-beta / biotin-H3K9me3 peptide binding; Potency, µM (doses to about 114 µM), hits mostly inhibitors; 0.56% of 390,000 active; AID 540317; also: nearly all actives have a fitted effect of over 70% in size
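Compound inhibition of the preformed complex between 50 nM HP1-beta and 50 nM biotinylated H3K9me3 peptide was read by AlphaScreen. Buffer was PBS pH 7.4 with 0.01% Tween-20. Incubations ran 30 min at room temperature, with 10 ug/mL donor/acceptor beads.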
GLS inh: inhibitors of human glutaminase (GLS) | GLS enzymatic activity, qHTS titration | Potency, µM (highest dose often 45.5 µM), usual class: inhibitors | 0.21% of 410,000 active | AID 624170
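Two-point fluorescence kinetic (t0, 30 min RT) for hKGA; glutamate detected via glutamate oxidase–HRP–Amplex Red. Substrate: 1 mM L-glutamine solution; buffer 45 mM KH2PO4, pH 8.2.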
BAZ2B inh: inhibitors of human BAZ2B bromodomain. Q9UIF8. AlphaScreen BAZ2B-H3K14Ac peptide displacement. Potency, µM (top dose mostly 114 µM), actives largely listed as inhibitors. 4.4% of 360,000 active. AID 504333; also: nearly all actives have a fitted effect of over 60% in size
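BAZ2B (50 nM) with biotin-H3(5-23)K14Ac peptide (50 nM) in PBS pH 7.4, 0.01% Tween-20, preformed 30 min, then compound 30 min at room temperature; top concentration 110uM. AlphaScreen streptavidin donor/nickel chelate acceptor beads (10 ug/mL final), 20 min dark, signal read.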
L3MBTL1 block: inhibitors of human L3MBTL1; Q9Y468; AlphaScreen L3MBTL1–H3K9me1 peptide binding; Potency, µM (top dose mostly 57.1 µM), actives largely listed as inhibitors; 0.66% of 230,000 active; AID 485360; also: nearly all actives have a fitted effect of over 60% in size
Target sequence (Q9Y468 whole entry, looked up): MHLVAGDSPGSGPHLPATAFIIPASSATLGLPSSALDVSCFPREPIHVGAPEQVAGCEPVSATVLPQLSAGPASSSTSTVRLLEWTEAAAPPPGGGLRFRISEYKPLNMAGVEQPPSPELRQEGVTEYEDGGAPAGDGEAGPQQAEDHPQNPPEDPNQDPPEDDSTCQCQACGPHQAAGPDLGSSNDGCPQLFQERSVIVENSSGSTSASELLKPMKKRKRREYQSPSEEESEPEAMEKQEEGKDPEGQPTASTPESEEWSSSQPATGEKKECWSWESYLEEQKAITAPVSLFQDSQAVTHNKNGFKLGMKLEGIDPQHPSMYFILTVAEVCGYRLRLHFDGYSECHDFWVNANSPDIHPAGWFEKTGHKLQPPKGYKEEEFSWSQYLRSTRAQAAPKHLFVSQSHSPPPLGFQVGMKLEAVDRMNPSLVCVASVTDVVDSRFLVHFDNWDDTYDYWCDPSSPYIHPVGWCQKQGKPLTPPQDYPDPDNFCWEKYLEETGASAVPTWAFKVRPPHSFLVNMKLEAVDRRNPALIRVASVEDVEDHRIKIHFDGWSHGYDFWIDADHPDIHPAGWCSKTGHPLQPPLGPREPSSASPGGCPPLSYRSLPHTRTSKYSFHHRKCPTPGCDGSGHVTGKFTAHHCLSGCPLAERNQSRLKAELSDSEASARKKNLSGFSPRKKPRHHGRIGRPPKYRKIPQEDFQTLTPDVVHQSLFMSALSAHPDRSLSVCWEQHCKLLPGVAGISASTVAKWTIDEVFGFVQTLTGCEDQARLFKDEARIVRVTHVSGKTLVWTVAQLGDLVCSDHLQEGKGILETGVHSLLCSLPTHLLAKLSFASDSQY
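Displacement of a biotinylated histone H3(1-15) peptide monomethylated at Lys9 (75 nM) from L3MBTL1 (50 nM) was measured by AlphaScreen after a 30 min room-temperature compound incubation; cefsulodin titration served as intraplate control.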
JMJD2A Tudor: inhibitors of human JMJD2A Tudor domain; AlphaScreen JMJD2A-Tudor / H3K4me3 peptide binding; Potency, µM (highest dose often 114 µM), most hits filed as inhibitors; O75164; 4.4% of 390,000 active; also: nearly all actives have a fitted effect of over 50% in size
G9a block: blocks human histone lysine methyltransferase G9a. G9a H3K9 monomethylation, AlphaScreen, 2 h. 8.8% of 350,000 active. Potency, µM (titrated, usually from 102 µM), most hits filed as inhibitors. Q96KQ7; also: nearly all actives have a fitted effect of over 75% in size
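AlphaScreen detection with an anti-monomethyl H3K9 antibody quantified product after a 2 h room-temperature reaction containing 500 nM biotinylated H3K9 peptide, 20 µM SAM and 20 nM enzyme, which had been preincubated 15 min with compound.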
Hits are given with their value; [ ] = dose if it differs, or a comment. The list is not random: actives were taken first. Their share in the collection is about 10%. Calls follow the shape of the dose curve; as a rule, active = well fitted curve in the direction sought with a large enough effect; inconclusive = small, poorly fitted or top-dose-only effect, or another doubt; inactive = no such curve, though single readings can be large; an effect the other way counts as inactive or inconclusive.

What do the screens show for `Cc1cc(C)nc(NS(=O)(=O)c2ccc(NC(=O)COc3ccc(Cl)cc3C)cc2)n1`?
HP1b binding inh: inactive; GLS inh: inactive; BAZ2B inh: inactive; JMJD2A Tudor: inactive; G9a block: 10µM

Results for O=C(Cc1ccc(Cl)cc1)NCCCn1ccnc1 ?
HP1b binding inh: inactive; GLS inh: inactive; BAZ2B inh: inactive; L3MBTL1 block: inactive; JMJD2A Tudor: inactive; G9a block: inactive

How did Cc1ccc(N2CC(C(=O)Nc3nnc(SCCC4OCCO4)s3)CC2=O)cc1 (stereo not given) do in these assays?
HP1b binding inh: inactive; GLS inh: inactive; BAZ2B inh: inactive; JMJD2A Tudor: inactive; G9a block: 13µM

Results for CC(C)OCCCN1C(=O)c2[nH]nc(-c3ccccc3O)c2C1c1ccc(OCc2ccccc2)cc1 (stereo not given) ?
HP1b binding inh: inactive; GLS inh: inactive; BAZ2B inh: inactive; JMJD2A Tudor: inconclusive; G9a block: inactive

Results for COc1ccc(C(=O)NCC(c2ccc3c(c2)OCO3)N2CCOCC2)cc1OC (stereo not given) ?
HP1b binding inh: inactive; GLS inh: inactive; BAZ2B inh: inactive; JMJD2A Tudor: inactive; G9a block: inactive

What do the screens show for `COc1ccc(N2C(=O)C(Cl)=C(N(CCO)Cc3ccccc3)C2=O)cc1`?
HP1b binding inh: inactive; GLS inh: inactive; BAZ2B inh: inconclusive; L3MBTL1 block: inactive; JMJD2A Tudor: inactive; G9a block: 50µM

How did CC(C)COC(=O)c1cc(-c2ccc(/C=N/n3cnnc3)o2)ccc1Cl do in these assays?
HP1b binding inh: inactive; GLS inh: inactive; BAZ2B inh: inactive; L3MBTL1 block: inactive; JMJD2A Tudor: inactive; G9a block: 10µM

What do the screens show for `O=C1c2ccccc2C(Nc2cccnc2)N1Cc1ccc2c(c1)OCO2` (stereo not given)?
HP1b binding inh: inactive; GLS inh: inactive; BAZ2B inh: inactive; L3MBTL1 block: inactive; JMJD2A Tudor: inactive; G9a block: inconclusive

How did O=C(c1ccco1)N(Cc1cccs1)c1ccc(F)cc1 do in these assays?
HP1b binding inh: inactive; GLS inh: inactive; BAZ2B inh: inactive; JMJD2A Tudor: inactive; G9a block: inactive

What do the screens show for `Cc1cccc(C(c2sc3nc(-c4ccco4)nn3c2O)N2CCN(Cc3ccccc3)CC2)c1` (stereo not given)?
HP1b binding inh: inactive; GLS inh: inactive; BAZ2B inh: inactive; JMJD2A Tudor: inactive; G9a block: inactive

How did C=CCSc1nnc(-c2cc3c(-c4ccccc4)nn(C)c3s2)n1C do in these assays?
HP1b binding inh: inactive; GLS inh: inactive; BAZ2B inh: inactive; L3MBTL1 block: inactive; JMJD2A Tudor: inactive; G9a block: inactive

How did O=C(Oc1cccnc1)c1ccc([N+](=O)[O-])cc1 do in these assays?
HP1b binding inh: inactive; GLS inh: inactive; BAZ2B inh: inconclusive; L3MBTL1 block: inactive; JMJD2A Tudor: inactive; G9a block: 10µM

How did COc1cccc(NC(=S)Nc2ccc(F)cc2)c1 do in these assays?
HP1b binding inh: inactive; GLS inh: inactive; BAZ2B inh: inactive; L3MBTL1 block: inactive; JMJD2A Tudor: inactive; G9a block: inactive

Results for COc1ccc(N2C(=O)[C@@H]3[C@H](C2=O)[C@H]2c4ccccc4C=CN2[C@@H]3C(C)=O)cc1 ?
HP1b binding inh: inactive; GLS inh: inactive; BAZ2B inh: inconclusive; L3MBTL1 block: inactive; JMJD2A Tudor: inconclusive; G9a block: 8.91µM

What do the screens show for `COc1ccc(-n2c(=O)c3ccccc3n(Cc3ccc(F)cc3Cl)c2=O)cc1OC`?
HP1b binding inh: inactive; GLS inh: inactive; BAZ2B inh: inactive; JMJD2A Tudor: inactive; G9a block: inactive

How did CN(NC(=S)Nc1ccc(OC(F)F)cc1)C(=S)Nc1ccc(OC(F)F)cc1 do in these assays?
HP1b binding inh: inactive; GLS inh: inconclusive; BAZ2B inh: inactive; L3MBTL1 block: inactive; JMJD2A Tudor: inactive; G9a block: inconclusive

What do the screens show for `C=CCN1C(=O)C2(NNc3ccccc3O2)c2ccccc21` (stereo not given)?
HP1b binding inh: inactive; GLS inh: inactive; BAZ2B inh: inconclusive; JMJD2A Tudor: inconclusive; G9a block: 16µM

Results for O=C(NCCc1ccccc1)c1cnc2sc(N3CCCCC3)nn2c1=O ?
HP1b binding inh: inactive; GLS inh: inactive; BAZ2B inh: inactive; JMJD2A Tudor: inactive; G9a block: inactive

Results for Cc1ccc(O)c(N=Nc2nccs2)c1 ?
HP1b binding inh: inconclusive; GLS inh: inactive; BAZ2B inh: 10µM; L3MBTL1 block: inconclusive; JMJD2A Tudor: 35.5µM; G9a block: inconclusive

Results for Cc1cccc(N2C(=O)C(Cl)=C(Nc3c(C)n(C)n(-c4ccccc4)c3=O)C2=O)c1C ?
HP1b binding inh: inactive; GLS inh: inactive; BAZ2B inh: 50.1µM; JMJD2A Tudor: inactive; G9a block: 8.91µM

How did COC(=O)c1c(NC(=O)c2ccc(Br)o2)sc(C)c1C do in these assays?
HP1b binding inh: inactive; GLS inh: inactive; BAZ2B inh: inactive; L3MBTL1 block: inactive; JMJD2A Tudor: inactive; G9a block: 50.1µM

How did Cc1nc2scc(C)n2c(=O)c1S(=O)(=O)NCCc1ccccc1 do in these assays?
HP1b binding inh: inactive; GLS inh: inactive; BAZ2B inh: inactive; JMJD2A Tudor: inactive; G9a block: inactive

How did N/C(=N\OC(=O)COc1ccc(Br)cc1Cl)c1ccccn1 do in these assays?
HP1b binding inh: inactive; GLS inh: inactive; BAZ2B inh: inactive; L3MBTL1 block: inactive; JMJD2A Tudor: 79.4µM; G9a block: inconclusive

How did CCn1c2ccc(C)cc2c2nnc(NN)nc21 do in these assays?
HP1b binding inh: inactive; GLS inh: inconclusive; BAZ2B inh: inconclusive; L3MBTL1 block: inactive; JMJD2A Tudor: inconclusive; G9a block: 50.1µM

What do the screens show for `Cc1cccc(C(=O)NC(=S)N2CCN(C(=S)NC(=O)c3cccc(C)c3)CC2)c1`?
HP1b binding inh: inactive; GLS inh: inactive; BAZ2B inh: inactive; L3MBTL1 block: inactive; JMJD2A Tudor: inactive; G9a block: inactive

Results for CCOC(=O)c1sc(NC(=O)c2cc(-c3ccc(F)cc3)on2)c(C(=O)OCC)c1C ?
HP1b binding inh: inactive; GLS inh: inactive; BAZ2B inh: inactive; JMJD2A Tudor: inactive; G9a block: inactive

What do the screens show for `COc1cc(OC)c(OC)cc1CNCc1ccc2c(c1)OCO2`?
HP1b binding inh: inactive; GLS inh: inactive; BAZ2B inh: inactive; L3MBTL1 block: inactive; JMJD2A Tudor: 50µM; G9a block: 45µM

Results for CSc1ncc(C(=O)NCc2ccc(F)cc2)c(-c2ccccc2)n1 ?
HP1b binding inh: inactive; GLS inh: inactive; BAZ2B inh: inactive; JMJD2A Tudor: inactive; G9a block: inactive

What do the screens show for `Cc1onc(-c2ccccc2)c1C(=O)Nc1nnc(C(C)C)s1`?
HP1b binding inh: inactive; GLS inh: inactive; BAZ2B inh: inactive; JMJD2A Tudor: inactive

What do the screens show for `Nc1nc(-c2ccc(-n3nncc3-c3ccco3)cc2)cs1`?
HP1b binding inh: inactive; GLS inh: inactive; BAZ2B inh: inconclusive; L3MBTL1 block: inconclusive; JMJD2A Tudor: inactive; G9a block: inactive
